# Source: PubChem BioAssay (EPA / NIEHS)
# Records with an inconclusive call do not appear. The source made the active and inactive calls. Rule for the calls: active = hit-call score of the fitted dose curve at least 0.9, where 1 is the maximum; inconclusive = response in the unintended direction; inactive = score below 0.9.
# How the values were obtained:
# [1] = biological target: Collagenase 3 (Homo sapiens) (UniProt P45452); assay: NVS_ENZ_hMMP13: NovaScreen (NVS) Enzymatic Assay for human Matrix Metalloproteinase-13 (MMP13) (AID 2283182)
# How it was run: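 Recombinant MMP13 cleaving fluorescent substrate, cell-free, measured 1 h after dosing. Primary duplicate screen at 25 uM; actives tested in concentration-response up to 50 uM; loss of signal relative to DMSO.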
# [2] = biological target: human Phosphodiesterase 4A1 (PDE4A1), PDE4A (gene 5141) (UniProt P27815); assay: NVS_ENZ_hPDE4A1: NovaScreen (NVS) Enzymatic Assay for human Phosphodiesterase 4A1 (PDE4A1) (AID 2283191)
# human Phosphodiesterase 4A1 (PDE4A1), PDE4A (gene 5141), sequence (P27815 whole entry, looked up): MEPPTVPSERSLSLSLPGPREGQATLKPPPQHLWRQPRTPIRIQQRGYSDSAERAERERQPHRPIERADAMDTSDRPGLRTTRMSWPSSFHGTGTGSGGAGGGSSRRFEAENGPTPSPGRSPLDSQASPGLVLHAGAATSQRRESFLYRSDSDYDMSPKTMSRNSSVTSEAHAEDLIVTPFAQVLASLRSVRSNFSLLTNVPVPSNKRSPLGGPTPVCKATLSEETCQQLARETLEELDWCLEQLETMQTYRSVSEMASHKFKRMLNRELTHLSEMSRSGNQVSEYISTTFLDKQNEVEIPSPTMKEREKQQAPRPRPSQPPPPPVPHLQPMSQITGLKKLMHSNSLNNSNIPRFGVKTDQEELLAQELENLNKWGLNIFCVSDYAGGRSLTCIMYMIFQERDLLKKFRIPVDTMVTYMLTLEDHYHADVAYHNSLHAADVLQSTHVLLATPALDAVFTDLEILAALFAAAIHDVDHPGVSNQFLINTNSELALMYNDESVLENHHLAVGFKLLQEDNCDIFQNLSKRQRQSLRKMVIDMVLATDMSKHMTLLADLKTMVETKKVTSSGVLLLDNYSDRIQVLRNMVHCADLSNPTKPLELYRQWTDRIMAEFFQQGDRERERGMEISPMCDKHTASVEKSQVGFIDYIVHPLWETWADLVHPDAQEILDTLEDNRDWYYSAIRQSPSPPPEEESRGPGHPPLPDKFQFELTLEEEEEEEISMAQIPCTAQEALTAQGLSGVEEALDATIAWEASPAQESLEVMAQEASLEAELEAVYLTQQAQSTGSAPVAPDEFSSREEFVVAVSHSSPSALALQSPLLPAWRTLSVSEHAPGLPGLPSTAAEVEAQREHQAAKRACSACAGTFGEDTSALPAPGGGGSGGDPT
# How it was run: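 Fluorescent substrate turnover by recombinant PDE4A1 read after 1 h by mobility-shift separation. Primary duplicate screen at 25 uM; hits retested in concentration series with a 50 uM maximum, relative to DMSO.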
# [3] = biological target: human Phosphodiesterase 5 (PDE5), PDE5A (gene 8654) (UniProt O76074); assay: NVS_ENZ_hPDE5: NovaScreen (NVS) Enzymatic Assay for human Phosphodiesterase 5 (PDE5) (AID 2283194)
# How it was run: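 Screening began in duplicate at 25 uM, with actives taken into concentration-response. Enzyme activity of recombinant PDE5 toward its substrate was measured at 1 h by fluorescence mobility-shift detection, relative to DMSO controls.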
# [4] = biological target: human Phosphodiesterase 10 (PDE10), PDE10A (gene 10846) (UniProt Q9Y233); assay: NVS_ENZ_hPDE10: NovaScreen (NVS) Enzymatic Assay for human Phosphodiesterase 10 (PDE10) (AID 2283195)
# human Phosphodiesterase 10 (PDE10), PDE10A (gene 10846), sequence (Q9Y233 whole entry, looked up): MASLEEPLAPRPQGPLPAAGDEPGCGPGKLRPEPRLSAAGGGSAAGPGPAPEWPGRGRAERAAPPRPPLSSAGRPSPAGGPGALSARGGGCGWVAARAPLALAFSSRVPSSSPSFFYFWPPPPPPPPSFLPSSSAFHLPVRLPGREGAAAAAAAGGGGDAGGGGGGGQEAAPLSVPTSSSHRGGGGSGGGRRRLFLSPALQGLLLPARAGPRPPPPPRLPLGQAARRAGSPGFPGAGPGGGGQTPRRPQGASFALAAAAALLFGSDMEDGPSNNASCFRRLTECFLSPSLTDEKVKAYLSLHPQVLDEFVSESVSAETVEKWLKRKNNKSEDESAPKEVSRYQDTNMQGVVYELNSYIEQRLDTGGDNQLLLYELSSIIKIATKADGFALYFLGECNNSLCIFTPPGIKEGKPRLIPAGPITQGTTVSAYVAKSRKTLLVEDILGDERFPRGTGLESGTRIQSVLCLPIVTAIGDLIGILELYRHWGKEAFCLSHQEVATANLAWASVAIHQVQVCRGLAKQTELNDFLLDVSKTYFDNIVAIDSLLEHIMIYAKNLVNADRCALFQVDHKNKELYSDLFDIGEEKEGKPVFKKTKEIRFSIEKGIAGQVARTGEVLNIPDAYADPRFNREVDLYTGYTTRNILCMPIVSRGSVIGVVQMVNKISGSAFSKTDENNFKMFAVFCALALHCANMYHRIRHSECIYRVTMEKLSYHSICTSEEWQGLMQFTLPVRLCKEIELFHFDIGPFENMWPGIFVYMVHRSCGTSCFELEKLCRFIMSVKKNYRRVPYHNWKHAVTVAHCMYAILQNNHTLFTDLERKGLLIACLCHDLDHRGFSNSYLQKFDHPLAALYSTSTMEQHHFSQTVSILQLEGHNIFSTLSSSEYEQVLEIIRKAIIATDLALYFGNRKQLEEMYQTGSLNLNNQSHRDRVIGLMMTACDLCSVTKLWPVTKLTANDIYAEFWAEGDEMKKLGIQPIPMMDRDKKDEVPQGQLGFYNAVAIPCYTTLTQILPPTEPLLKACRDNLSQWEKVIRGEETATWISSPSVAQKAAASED
# How it was run: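 Biochemical single-readout PDE10A assay, cell-free, extracted protein. Compounds first screened at 25 uM in duplicate, hits then titrated to 50 uM max. Activity measured after 1 h; loss-of-signal fitted against DMSO negative control.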
# [5] = biological target: human Janus Kinase 2 (Jak2), JAK2 (gene 3717) (UniProt O60674); assay: NVS_ENZ_hJak2: NovaScreen (NVS) Enzymatic Assay for human Janus Kinase 2 (Jak2) (AID 2283169)
# human Janus Kinase 2 (Jak2), JAK2 (gene 3717), sequence (O60674 whole entry, looked up): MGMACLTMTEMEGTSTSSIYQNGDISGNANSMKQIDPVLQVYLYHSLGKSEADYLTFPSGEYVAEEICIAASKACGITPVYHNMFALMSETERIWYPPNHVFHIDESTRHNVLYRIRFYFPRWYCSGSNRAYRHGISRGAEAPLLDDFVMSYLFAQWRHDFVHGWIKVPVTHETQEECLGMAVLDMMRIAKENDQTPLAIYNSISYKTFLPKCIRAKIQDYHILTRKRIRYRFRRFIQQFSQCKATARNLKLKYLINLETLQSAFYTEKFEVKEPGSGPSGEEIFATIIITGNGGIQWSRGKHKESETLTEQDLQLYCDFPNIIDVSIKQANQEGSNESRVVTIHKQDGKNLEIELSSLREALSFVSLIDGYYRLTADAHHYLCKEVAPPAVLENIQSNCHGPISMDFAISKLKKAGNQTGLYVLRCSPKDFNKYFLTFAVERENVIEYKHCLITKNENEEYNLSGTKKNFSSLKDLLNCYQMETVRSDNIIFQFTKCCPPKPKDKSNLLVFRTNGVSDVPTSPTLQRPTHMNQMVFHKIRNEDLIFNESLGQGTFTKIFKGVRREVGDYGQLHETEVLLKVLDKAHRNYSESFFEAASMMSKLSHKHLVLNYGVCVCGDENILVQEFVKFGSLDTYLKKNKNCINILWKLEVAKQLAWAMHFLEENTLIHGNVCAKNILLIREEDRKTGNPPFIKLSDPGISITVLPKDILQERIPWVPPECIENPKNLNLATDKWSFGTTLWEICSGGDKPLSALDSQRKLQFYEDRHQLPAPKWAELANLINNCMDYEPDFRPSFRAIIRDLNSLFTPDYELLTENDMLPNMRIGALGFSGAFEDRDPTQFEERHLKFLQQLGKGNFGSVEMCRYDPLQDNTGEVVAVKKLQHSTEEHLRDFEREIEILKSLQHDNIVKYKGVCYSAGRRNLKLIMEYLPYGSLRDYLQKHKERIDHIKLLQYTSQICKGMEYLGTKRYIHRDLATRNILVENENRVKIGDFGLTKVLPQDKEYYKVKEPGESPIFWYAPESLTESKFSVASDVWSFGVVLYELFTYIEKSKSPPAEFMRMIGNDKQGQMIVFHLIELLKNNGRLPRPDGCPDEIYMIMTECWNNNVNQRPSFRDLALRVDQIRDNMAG
# How it was run: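 Single-point duplicate screen at 25 uM, with hits run in concentration series to a 50 uM top dose. Substrate-product separation by mobility shift with fluorescence detection, 1 h post-dosing; DMSO baseline.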
# [6] = biological target: Mitogen-activated protein kinase 3 (Homo sapiens) (UniProt P27361); assay: NVS_ENZ_hMAPK3: NovaScreen (NVS) Enzymatic Assay for human Mitogen-Activated Protein Kinase 3 (MAPK 3) (AID 2283177)
# Mitogen-activated protein kinase 3 (Homo sapiens), sequence (P27361 whole entry, looked up): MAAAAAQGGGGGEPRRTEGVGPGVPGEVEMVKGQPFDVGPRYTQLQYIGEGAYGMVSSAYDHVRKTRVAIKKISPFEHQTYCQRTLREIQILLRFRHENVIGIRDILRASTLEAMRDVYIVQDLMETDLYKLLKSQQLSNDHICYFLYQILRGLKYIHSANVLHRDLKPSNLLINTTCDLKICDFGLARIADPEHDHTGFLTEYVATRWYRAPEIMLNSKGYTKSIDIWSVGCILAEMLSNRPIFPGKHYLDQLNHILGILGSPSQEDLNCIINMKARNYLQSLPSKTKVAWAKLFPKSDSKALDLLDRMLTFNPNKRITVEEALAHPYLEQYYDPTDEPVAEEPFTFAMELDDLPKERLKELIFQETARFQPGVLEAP
# How it was run: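 Chemicals were first tested in duplicate at 25 uM, with hits re-run as concentration series (max 50 uM). Recombinant enzyme activity, measured 1 h post-dose in a cell-free format, was read by fluorescence/mobility shift relative to DMSO.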
# [7] = biological target: human Matrix Metalloproteinase-2 (MMP2), MMP2 (gene 4313) (UniProt P08253); assay: NVS_ENZ_hMMP2: NovaScreen (NVS) Enzymatic Assay for human Matrix Metalloproteinase-2 (MMP2) (AID 2283184)
# How it was run: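 Compounds first screened in duplicate at a single 25 uM, with actives followed up in concentration series. Recombinant human MMP2 cleaves a fluorogenic substrate; fluorescence taken at 1 h, inhibition fitted relative to DMSO.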
# [8] = biological target: human Matrix Metalloproteinase-7 (MMP7), MMP7 (gene 4316) (UniProt P09237); assay: NVS_ENZ_hMMP7: NovaScreen (NVS) Enzymatic Assay for human Matrix Metalloproteinase-7 (MMP7) (AID 2283183)
# human Matrix Metalloproteinase-7 (MMP7), MMP7 (gene 4316), sequence (P09237 whole entry, looked up): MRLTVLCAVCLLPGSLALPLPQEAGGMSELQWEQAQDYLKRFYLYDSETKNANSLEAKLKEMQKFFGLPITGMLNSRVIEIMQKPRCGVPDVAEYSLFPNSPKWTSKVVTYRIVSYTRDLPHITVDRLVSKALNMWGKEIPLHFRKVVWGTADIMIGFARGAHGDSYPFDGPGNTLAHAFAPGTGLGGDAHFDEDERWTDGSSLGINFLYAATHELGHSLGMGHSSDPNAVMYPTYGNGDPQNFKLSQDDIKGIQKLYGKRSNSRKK
# How it was run: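 Compounds first tested at 25 uM in duplicate, then at up to 50 uM in concentration series if active. Protease activity measured by fluorescence intensity 1 h after dosing, with fitting relative to DMSO.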
# [9] = biological target: human Mitogen- and Stress-activated Protein Kinase-1 (Msk1), RPS6KA5 (gene 9252) (UniProt O75582); assay: NVS_ENZ_hMsk1: NovaScreen (NVS) Enzymatic Assay for human Mitogen- and Stress-activated Protein Kinase-1 (Msk1) (AID 2283187)
# How it was run: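 Chemicals first run in duplicate at 25 uM, with actives followed up in singleton concentration series to 50 uM maximum. Enzyme activity came from substrate/product mobility-shift separation with fluorescence detection after 1 h incubation of the recombinant protein.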
# [10] = biological target: human Phosphoinositide 3-kinase alpha (PI3Ka), PIK3CA (gene 5290) (UniProt P42336); assay: NVS_ENZ_hPI3Ka: NovaScreen (NVS) Enzymatic Assay for human Phosphoinositide 3-kinase alpha (PI3Ka) (AID 2283196)
# How it was run: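 Enzyme activity as fluorescence after mobility-shift separation of substrate and product, 1 h reaction, recombinant human PI3Kα; concentration-response to 50 uM max for chemicals passing a 25 uM duplicate screen.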
# [11] = biological target: human MAP Kinase-Activated Protein Kinase 2 (MAPKAPK2), MAPKAPK2 (gene 9261) (UniProt P49137); assay: NVS_ENZ_hMAPKAPK2: NovaScreen (NVS) Enzymatic Assay for human MAP Kinase-Activated Protein Kinase 2 (MAPKAPK2) (AID 2283178)
# human MAP Kinase-Activated Protein Kinase 2 (MAPKAPK2), MAPKAPK2 (gene 9261), sequence (P49137 whole entry, looked up): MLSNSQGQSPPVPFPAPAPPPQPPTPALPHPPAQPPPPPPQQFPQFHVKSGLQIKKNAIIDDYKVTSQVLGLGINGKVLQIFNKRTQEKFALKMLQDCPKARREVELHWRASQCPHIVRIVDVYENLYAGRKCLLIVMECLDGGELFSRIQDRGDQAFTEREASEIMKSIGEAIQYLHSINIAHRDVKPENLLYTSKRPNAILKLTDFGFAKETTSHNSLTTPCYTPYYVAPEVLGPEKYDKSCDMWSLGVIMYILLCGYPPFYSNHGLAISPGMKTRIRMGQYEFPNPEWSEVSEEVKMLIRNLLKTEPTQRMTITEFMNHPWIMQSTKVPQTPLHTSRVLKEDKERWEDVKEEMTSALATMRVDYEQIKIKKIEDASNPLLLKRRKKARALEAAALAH
# How it was run: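 Chemicals screened in duplicate at 25 uM, then to 50 uM top concentration in concentration-response, against recombinant human MAPKAPK2; substrate conversion read 1 hr post-dosing by fluorescence after electrophoretic mobility-shift separation, loss-of-signal relative to DMSO.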
# [12] = biological target: human Protein Phosphatase, Mg2+/Mn2+ Dependent 1A (PPM1A), PPM1A (gene 5494) (UniProt P35813); assay: NVS_ENZ_hPPM1A: NovaScreen (NVS) Enzymatic Assay for human Protein Phosphatase, Mg2+/Mn2+ Dependent 1A (PPM1A) (AID 2283198)
# human Protein Phosphatase, Mg2+/Mn2+ Dependent 1A (PPM1A), PPM1A (gene 5494), sequence (P35813 whole entry, looked up): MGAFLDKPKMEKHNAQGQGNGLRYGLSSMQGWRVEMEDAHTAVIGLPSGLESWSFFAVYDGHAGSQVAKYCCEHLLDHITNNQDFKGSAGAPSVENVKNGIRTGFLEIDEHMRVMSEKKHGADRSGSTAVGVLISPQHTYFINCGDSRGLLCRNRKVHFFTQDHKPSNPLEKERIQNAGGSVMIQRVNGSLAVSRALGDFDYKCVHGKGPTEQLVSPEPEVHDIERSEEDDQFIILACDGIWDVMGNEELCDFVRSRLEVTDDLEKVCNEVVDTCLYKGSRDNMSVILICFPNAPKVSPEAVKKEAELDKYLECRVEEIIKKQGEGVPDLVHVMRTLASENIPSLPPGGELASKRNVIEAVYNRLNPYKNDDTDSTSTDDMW
# How it was run: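 Primary screen in duplicate at 25 uM, with actives then titrated to a maximum of 50 uM. Recombinant PPM1A dephosphorylation of fluorescent substrate measured at 1 h, with substrate and product separated by mobility shift; inhibition fitted against DMSO.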
# [13] = biological target: Serine/threonine-protein phosphatase PP1-alpha catalytic subunit (Homo sapiens) (UniProt P62136); assay: NVS_ENZ_hPPP1CA: NovaScreen (NVS) Enzymatic Assay for human Protein Phosphatase 1 Aatalytic subunit Alpha (PPP1CA) (AID 2283200)
# Serine/threonine-protein phosphatase PP1-alpha catalytic subunit (Homo sapiens), sequence (P62136 whole entry, looked up): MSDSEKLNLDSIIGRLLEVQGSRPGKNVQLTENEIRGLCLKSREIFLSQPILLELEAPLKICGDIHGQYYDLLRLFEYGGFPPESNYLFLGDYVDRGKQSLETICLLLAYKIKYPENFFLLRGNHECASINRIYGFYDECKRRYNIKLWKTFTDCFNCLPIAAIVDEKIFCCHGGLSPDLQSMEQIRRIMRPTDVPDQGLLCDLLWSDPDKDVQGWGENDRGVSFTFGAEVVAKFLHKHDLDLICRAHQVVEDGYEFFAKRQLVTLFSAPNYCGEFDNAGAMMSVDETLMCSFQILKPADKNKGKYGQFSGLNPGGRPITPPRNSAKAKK
# How it was run: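 Chemicals were first screened in duplicate at 25 uM, and those passing threshold (e.g. 30% inhibition) were run as concentration series to 50 uM. Cell-free recombinant protein, 1.33 h read, fluorescent substrate/product mobility-shift detection, normalised to DMSO.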
# [14] = biological target: human c-Jun N-terminal Kinases (JNK2), MAPK9 (gene 5601) (UniProt P45984); assay: NVS_ENZ_hJNK2: NovaScreen (NVS) Enzymatic Assay for human c-Jun N-terminal Kinases (JNK2) (AID 2283171)
# How it was run: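 Chemicals first tested in duplicate at 25 uM, then in singleton concentration series up to 50 uM, against extracted JNK2 enzyme. Activity loss read by fluorescence with mobility-shift separation 1 h post-dose; DMSO baseline.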
# [15] = biological target: human Protein Tyrosine Phosphatase Non-receptor Type 1 (PTPN1), PTPN1 (gene 5770) (UniProt P18031); assay: NVS_ENZ_hPTPN1: NovaScreen (NVS) Enzymatic Assay for human Protein Tyrosine Phosphatase Non-receptor Type 1 (PTPN1) (AID 2283201)
# How it was run: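 Chemicals were first tested in duplicate at 25 uM, and those passing threshold went on to singleton concentration series topping at 50 uM. Recombinant enzyme, specific substrate, product separated by mobility shift, fluorescence read at 1.33 h; activity loss relative to DMSO.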
# [16] = biological target: human Matrix Metalloproteinase-3 (MMP3), MMP3 (gene 4314) (UniProt P08254); assay: NVS_ENZ_hMMP3: NovaScreen (NVS) Enzymatic Assay for human Matrix Metalloproteinase-3 (MMP3) (AID 2283185)
# How it was run: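 Fluorescent substrate turnover by recombinant MMP3 read after 1 h, signal loss scored against DMSO. Compounds first run in duplicate at 25 uM single dose, then actives confirmed by concentration series.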
# [17] = biological target: human LYN Proto-Oncogene, Src family Tyrosine Kinase (LynA), LYN (gene 4067) (UniProt P07948); assay: NVS_ENZ_hLynA: NovaScreen (NVS) Enzymatic Assay for human LYN Proto-Oncogene, Src family Tyrosine Kinase (LynA) (AID 2283173)
# How it was run: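 Recombinant kinase with fluorescent substrate; product separated from substrate by electrophoretic mobility shift and read 1 h after dosing. Duplicate screen at 25 uM, then concentration-response up to 50 uM; activity scored as signal loss against DMSO.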
# [18] = biological target: cAMP-dependent protein kinase catalytic subunit alpha (Homo sapiens) (UniProt P17612); assay: NVS_ENZ_hPKA: NovaScreen (NVS) Enzymatic Assay for human Protein Kinase A (PKA) (AID 2283192)
# How it was run: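 Cell-free kinase activity read by fluorescence after mobility-shift separation of substrate and product, 1 h post-dosing. Single-concentration duplicate screen (25 uM) preceded singleton concentration series (top 50 uM); loss of signal versus DMSO.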
# [19] = biological target: human Matrix Metalloproteinase-9 (MMP9), MMP9 (gene 4318) (UniProt P14780); assay: NVS_ENZ_hMMP9: NovaScreen (NVS) Enzymatic Assay for human Matrix Metalloproteinase-9 (MMP9) (AID 2283190);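 note: cell-free recombinant MMP9 protease activity read by fluorescent substrate signal; active means inhibition seen as loss of fluorescence signal versus DMSO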
# How it was run: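 Cell-free fluorescence-intensity enzyme activity assay using extracted protein, read 1 h after dosing. Loss of signal versus DMSO baseline indicates inhibition; primary screen in duplicate at 25 uM, actives followed up in concentration series.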
structure (smiles),measurement,setting,value
CCc1nn(C2CCCCC2)c2cc(C3(C#N)CCC(C(=O)O)CC3)ccc12 (stereo not given),AC50,[1],19.4 µM (active)
same,AC50,[2],0.00229 µM (active)
same,outcome,[3],inactive
same,outcome,[4],inactive
C=C(C)C(=O)OCCC(F)(F)C(F)(F)C(F)(F)C(F)(F)C(F)(F)C(F)(F)F,outcome,[5],inactive
O=C(O)c1ccccc1C(c1ccc(O)cc1)c1ccc(O)cc1,outcome,[6],inactive
CN1CCN(c2ccccc2/C=C2\SCCN(c3ccc(Cl)c(Cl)c3)C2=O)CC1,outcome,[5],inactive
same,outcome,[7],inactive
COCC(C)OCC(C)O (stereo not given),outcome,[5],inactive
same,outcome,[8],inactive
same,outcome,[9],inactive
same,outcome,[10],inactive
OC1CCC(C2CCCCC2)CC1 (stereo not given),outcome,[11],inactive
COC(=O)CCCCC(=O)OC,outcome,[3],inactive
same,outcome,[12],inactive
CCCCOCCO,outcome,[13],inactive
c1ccc2cc3c(ccc4ccccc43)cc2c1,outcome,[8],inactive
same,outcome,[2],inactive
N#C[C@@H]1CC(F)(F)CN1C(=O)CNC1CC2CCC(C1)N2c1ncccn1 (stereo not given in full),outcome,[14],inactive
same,outcome,[6],inactive
same,outcome,[13],inactive
CC[C@H](c1ccc(O)cc1)[C@@H](CC)c1ccc(O)cc1,outcome,[11],inactive
same,outcome,[8],inactive
CCC(=C(c1ccc(O)cc1)c1ccc(OCCN(C)C)cc1)c1ccccc1,outcome,[15],inactive
CC(C)CCCCCCOC(=O)CCCCC(=O)OCCCCCCC(C)C,outcome,[16],inactive
CCCCCCCC(=O)O,outcome,[5],inactive
same,outcome,[17],inactive
same,outcome,[6],inactive
same,outcome,[9],inactive
same,outcome,[18],inactive
same,outcome,[3],inactive
same,outcome,[15],inactive
O=C(O)Cc1cc(I)c(Oc2cc(I)c(O)c(I)c2)c(I)c1,outcome,[5],inactive
same,outcome,[14],inactive
same,outcome,[6],inactive
same,AC50,[2],0.0269 µM (active)
same,outcome,[18],inactive
same,AC50,[3],9.05 µM (active)
same,AC50,[4],8.91 µM (active)
CN1CCC[C@H]1c1cccnc1,outcome,[13],inactive
CCCCCCCCCCCCCC[N+](C)(C)C,outcome,[19],inactive
same,outcome,[4],inactive
same,AC50,[10],8.66 µM (active)
CCCCCCC(=O)O,outcome,[3],inactive
same,outcome,[12],inactive
